Assay results published in PubChem BioAssay (NCATS).
Several values for one entry are separate records, joined by “and”; a condition that tells them apart may be missing. Equal entries are not always repeated. Inconclusive results are not listed. Activity calls are given as the source filed them. Unless noted, calls come from the whole dose curve; as a rule, active = well fitted curve in the direction sought with a large enough effect; inconclusive = small, poorly fitted or top-dose-only effect, or another doubt; inactive = no such curve, though single readings can be large; an effect the other way counts as inactive or inconclusive. Peptide text beside a SMILES is read from it.

Tests used:
[1] = Cell Viability - BJ (AID 421; calls by dose curve;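 note: potency is the fitted concentration of half-maximal effect; cells exposed to compound for 40 hours at 37 °C before readout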); conditions: BJ fibroblast viability, qHTS
How it was run: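 Luminescent ATP signal (CellTiter-Glo, 20 min at room temperature) served as the read-out of viable BJ cells after 40 hours of compound treatment. Responses were scaled between DMSO and 100 uM tamoxifen, and AC50 values were obtained by Hill modeling.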

[2] = Cell Viability - Jurkat (AID 426;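 active = dose-dependent loss of cell ATP signal giving a full or clear fitted curve, ranked by lower potency value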;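 note: potency is the fitted concentration of half-maximal effect; cells exposed to compound for 40 hours at 37 °C before ATP read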); conditions: qHTS
How it was run: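 Luminescent ATP read-out (CellTiter-Glo, 20 min at room temperature) after 40 hr compound exposure at 37 °C of Jurkat E6-1 cells, 5000/well. Decreased ATP taken as cytotoxicity; AC50 from standard Hill equation.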

[3] = Cell Viability - Hek293 (AID 427;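 active = compounds whose dose-response curve shows a full or clear partial loss of cell viability, called from curve shape rather than a numeric limit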;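 note: potency is the fitted concentration of half-maximal effect; cells exposed to compound for 40 hours at 37 °C before reading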); conditions: qHTS
How it was run: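 Luminescent ATP read-out (CellTiter-Glo, 20 min RT) after 40 hr compound exposure at 37 °C in complete medium. Signal normalized to DMSO (basal) and 100 uM tamoxifen (100% inhibition); concentration-response fitted with the standard Hill equation to give AC50.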

[4] = Cell Viability - SK-N-SH (AID 435; calls by dose curve; note: potency is the fitted concentration of half-maximal effect); conditions: SK-N-SH neuroblastoma cell viability qHTS
How it was run: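 CellTiter-Glo ATP luminescence, 20 min RT read; cells pre-plated 5 hr, compound 40 hr at 37 °C, 1500 cells/well, complete medium. Normalized DMSO = 0, 100 uM tamoxifen = 100% inhibition; Hill-fit AC50.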

[5] = Cell Viability - N2a (AID 540); conditions: N2a mouse neuroblastoma cell viability; at 92.2 µM (top of the series);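 note: plate controls were DMSO alone for no effect and tamoxifen control for full effect; nearly all actives have a fitted effect of over 45% in size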
How it was run: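 N2a mouse neuroblastoma, 1500 cells/well, 5 hr settle; compound 40 hr, 37 °C; CellTiter-Glo 20 min RT; luminescence; Hill-fit AC50.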

[6] = Cell Viability - NIH 3T3 (AID 541); conditions: NIH 3T3 cell viability, qHTS; series mostly up to 92.2 µM;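 note: plate controls were DMSO alone for no effect and tamoxifen positive control for full effect; nearly all actives have a fitted effect of over 25% in size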
How it was run: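 qHTS format; 40 hr compound exposure, 37 °C; CellTiter-Glo luminescence (cellular ATP) read-out after 20 min at RT. Decrease in ATP = cytotoxicity; AC50 from standard Hill fit.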

[7] = Cell Viability - HUV-EC-C (AID 542); conditions: HUV-EC-C endothelial cell viability, qHTS; series mostly up to 92.2 µM; note: % is set by controls: 0 for no effect and ±100 for the full control effect; nearly all actives have a fitted effect of over 35% in size
How it was run: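 Luminescent ATP read-out (CellTiter-Glo, 20 min room temperature) after 40 hr compound treatment of HUV-EC-C cells at 37 °C. Concentration-response data fitted with the standard Hill equation to give AC50; tamoxifen and doxorubicin served as positive controls.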

[8] = Cell Viability - H-4-II-E (AID 543); conditions: H-4-II-E rat hepatoma viability; series mostly up to 92.2 µM; note: % is set by controls: 0 for no effect and ±100 for the full control effect; nearly all actives have a fitted effect of over 35% in size
How it was run: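 qHTS, rat hepatoma H-4-II-E, 1500 cells/well; 40 hr compound exposure, 37 °C; CellTiter-Glo ATP luminescence after 20 min RT; AC50 by standard Hill fit.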

[9] = Cell Viability - SH-SY5Y (AID 544); conditions: SH-SY5Y neuroblastoma cell viability; at 92.2 µM (top of the series);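 note: 0% = DMSO alone and -100% = 100 µM tamoxifen; nearly all actives have a fitted effect of over 55% in size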
How it was run: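 SH-SY5Y, 1500 cells/well, 5 hr pre-incubation 37 °C; cpd 40 hr 37 °C; CellTiter-Glo 20 min RT; luminescence (ATP) read. qHTS concentration-response, Hill fit → AC50. Tamoxifen, doxorubicin as positive controls.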

[10] = Cell Viability - Renal Proximal Tubule (AID 545); conditions: renal proximal tubule cells viability, primary cells of rat origin; series mostly up to 91.7 µM;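 note: 0% = DMSO only and -100% = 100 µM tamoxifen; nearly all actives have a fitted effect of over 40% in size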
How it was run: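 Rat kidney proximal tubule cells, freshly isolated; 1000 cells/well, 5 hr settle, compound 40 hr 37 °C. CellTiter-Glo 20 min RT, luminescence read. AC50 by standard Hill fit.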

[11] = Cell Viability - Mesenchymal (AID 546); conditions: mesenchymal cells viability, qHTS; at 91.7 µM (top of the series);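 note: cells exposed to compound for 40 hours before reading; 0% = DMSO only and -100% = 100 µM tamoxifen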
How it was run: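 CellTiter-Glo luminescence (intracellular ATP, 20 min room temperature) after 40 hr compound exposure at 37 °C of 1000 glomerulus-derived human kidney mesenchymal cells/well; AC50 values obtained by fitting qHTS concentration-response data to the Hill equation.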

[12] = target: Mitogen-activated protein kinase 10 (Mus musculus) (UniProt Q61831); experiment: JNK3 AlphaScreen Assay (AID 530; active = well fitted curve in either direction with a large enough effect, not every such curve was filed as active;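 note: kinase came from lysate of stimulated human HepG2 cells; signal reports phosphorylation of biotinylated GST-cJun 1-79 at Ser73 with 10 µM ATP; % is set by controls: 0 for no effect and ±100 for the full control effect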); conditions: JNK3 lysate, c-Jun phosphorylation; series mostly up to 57.1 µM
How it was run: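 Kinase buffer: 20 mM Tris-HCl pH 7.6, 10 mM MgCl2, 1 mM DTT, 0.1 mM Na3VO4, 0.01% Tween-20; ATP 10 uM. Substrate biotin-GST-cJun(1-79), enzyme from activated HepG2 lysates. Detection by Ser73 phospho-antibody AlphaScreen.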

[13] = target: Glucocorticoid receptor (Homo sapiens) (UniProt P04150); experiment: GR-GFP Redistribution (AID 450;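 active = compounds whose dose series gives a full or clear partial fitted curve of increased nuclear translocation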; note: potency is the fitted concentration of half-maximal effect); conditions: U2OS GR-GFP nuclear translocation, laser cytometry, 2 h
[14] = target: Glucocorticoid receptor (Homo sapiens) (UniProt P04150); experiment: GR-EFC Redistribution (AID 451; calls by dose curve; note: potency is the fitted concentration of half-maximal effect); conditions: CHO-K1 GR-EFC translocation, beta-gal luminescence, 2 h
How it was run: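 Translocation of GR-ED fusion to nuclear EA restores b-gal, read by luminescence after 1 h room-temperature detection. Engineered CHO-K1 biosensor cells, 1,000/well, exposed 2 h at 37 C to titrations up to 46 uM final.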

[15] = target: 3',5'-cyclic-AMP phosphodiesterase 4B (Homo sapiens) (UniProt Q07343); experiment: qHTS Assay for Inhibitors of PDE-IV (AID 607; active = well fitted activation curve with a large enough effect in the main read-out, with a control signal flat, not every such curve was filed as active; note: % of control where 0% means no effect); conditions: HEK293 ACTOne CNG channel cells, membrane potential fluorescence; series mostly up to 22.9 µM
How it was run: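 ACTOne HEK293 cells carry a modified cAMP-gated CNG channel and express endogenous PDE4; plated 1000 cells/well, compounds up to 22.9 uM final. Membrane-potential dye fluorescence (ex 535/em 590) was read; parental cells received 10 uM forskolin + 100 uM RO 20-1724.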

[16] = AP1 Signaling Pathway (AID 357; active = well fitted curve in either direction with a large enough effect, not every such curve was filed as active; note: % is set by controls: 0 for no effect and ±100 for the full control effect); conditions: ME-180 AP-1-bla reporter, EGF-induced, beta-lactamase ratio, 5 h; series mostly up to 17.2 µM
How it was run: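 Titration-series screen for positive or negative modulators of EC50 EGF-induced signaling in ME-180 cells carrying an AP-1-driven beta-lactamase reporter. After 5 hours at 37 degrees Celsius, CCF4 460nm/530nm emission ratio gave %Activity; AC50 values derived.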

[17] = Stat Signaling Pathway (AID 446; active = well fitted curve in either direction with a large enough effect, not every such curve was filed as active;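 note: ME-180 cervical cancer cells given 40 pM IL-6 alongside compound; SIE-controlled beta-lactamase reporter measured as 460/530 nm FRET emission ratio; % is set by controls: 0 for no effect and ±100 for the full control effect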); conditions: ME-180 (cervical carcinoma) SIE beta-lactamase reporter, IL-6 stimulated, 5 h; series mostly up to 17.2 µM
How it was run: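 Compound effects on IL-6-induced STAT reporter activity were measured in ME-180 cells. After overnight culture, cells were co-treated with 40 pM IL-6 for 5 hrs before beta-lactamase substrate loading at room temperature.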

[18] = target: Cytochrome P450 1A2 (Homo sapiens) (UniProt P05177); experiment: p450-cyp1a2 (AID 410; calls by dose curve;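 note: -100% = full effect of reference inhibitor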); conditions: recombinant CYP1A2, luciferin-ME demethylation, luminescence; series mostly up to 57 µM
How it was run: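 20nM CYP1A2, 100uM Luciferin-ME (=Km), 100mM KPO4; cpd 10 min RT; +NADPH regen, 60 min RT; stop/detect 20 min; luminescence. Normalized to furafylline 57 uM = full inhibition.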

[19] = NFAT Signaling Pathway (AID 444; active = well fitted curve in either direction with a large enough effect, not every such curve was filed as active;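 note: carbachol stimulus at about its EC50 of 1 µM final; % is set by controls: 0 for no effect and ±100 for the full control effect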); conditions: Jurkat NFAT-bla M1, carbachol, beta-lactamase ratio, 5 h; at 17.2 µM (top of the series)
How it was run: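 Read-out: CCF4 FRET ratio (460 nm/530 nm) after 1 h RT dye loading, used for %activity and AC50 from titration series. Cells: Jurkat NFAT-β-lactamase/M1 line, treated with compound plus 1 uM carbachol for 5 h, 37 °C.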

3',5'-cyclic-AMP phosphodiesterase 4B (Homo sapiens), sequence (Q07343 whole entry, looked up): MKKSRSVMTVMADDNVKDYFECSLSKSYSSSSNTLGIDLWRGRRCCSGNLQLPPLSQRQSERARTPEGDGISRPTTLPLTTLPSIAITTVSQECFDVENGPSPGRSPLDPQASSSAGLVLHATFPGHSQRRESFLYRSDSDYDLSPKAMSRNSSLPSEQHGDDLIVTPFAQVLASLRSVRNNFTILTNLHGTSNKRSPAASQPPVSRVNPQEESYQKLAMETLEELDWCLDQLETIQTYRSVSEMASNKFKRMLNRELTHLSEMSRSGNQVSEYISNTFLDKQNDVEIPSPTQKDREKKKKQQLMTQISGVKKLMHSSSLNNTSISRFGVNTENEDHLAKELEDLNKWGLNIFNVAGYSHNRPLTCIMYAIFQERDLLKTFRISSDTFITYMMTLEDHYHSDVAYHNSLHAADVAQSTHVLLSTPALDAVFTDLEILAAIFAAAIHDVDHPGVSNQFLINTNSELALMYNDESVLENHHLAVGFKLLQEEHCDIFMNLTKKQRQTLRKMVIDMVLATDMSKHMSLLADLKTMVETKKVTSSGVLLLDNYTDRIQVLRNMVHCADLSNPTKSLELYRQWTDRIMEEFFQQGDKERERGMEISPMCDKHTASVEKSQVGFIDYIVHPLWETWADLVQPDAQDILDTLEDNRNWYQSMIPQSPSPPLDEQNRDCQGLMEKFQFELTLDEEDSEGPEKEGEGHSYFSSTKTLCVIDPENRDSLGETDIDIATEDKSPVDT
Glucocorticoid receptor (Homo sapiens), sequence (P04150 whole entry, looked up, the tested form may be a part): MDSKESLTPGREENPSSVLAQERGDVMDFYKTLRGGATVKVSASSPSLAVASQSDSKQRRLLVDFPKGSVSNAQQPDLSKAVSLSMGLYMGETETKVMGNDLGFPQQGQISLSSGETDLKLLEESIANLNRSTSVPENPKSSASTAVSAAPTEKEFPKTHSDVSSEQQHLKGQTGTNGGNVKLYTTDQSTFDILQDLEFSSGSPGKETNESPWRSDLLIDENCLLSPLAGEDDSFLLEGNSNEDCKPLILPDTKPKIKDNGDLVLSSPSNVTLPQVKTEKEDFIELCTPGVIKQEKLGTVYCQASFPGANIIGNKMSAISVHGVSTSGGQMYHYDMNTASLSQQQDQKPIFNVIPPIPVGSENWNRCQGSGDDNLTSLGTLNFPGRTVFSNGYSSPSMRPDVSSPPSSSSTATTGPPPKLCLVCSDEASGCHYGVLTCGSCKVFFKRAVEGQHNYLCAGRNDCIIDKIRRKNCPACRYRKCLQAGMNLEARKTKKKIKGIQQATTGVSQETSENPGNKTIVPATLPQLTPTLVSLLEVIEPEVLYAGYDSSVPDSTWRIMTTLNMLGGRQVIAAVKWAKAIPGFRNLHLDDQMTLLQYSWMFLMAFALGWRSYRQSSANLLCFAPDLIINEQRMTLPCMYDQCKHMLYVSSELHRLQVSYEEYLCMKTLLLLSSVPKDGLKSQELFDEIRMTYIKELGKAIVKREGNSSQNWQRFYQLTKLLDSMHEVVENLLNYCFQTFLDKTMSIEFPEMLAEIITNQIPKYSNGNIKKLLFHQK
Cytochrome P450 1A2 (Homo sapiens), sequence (P05177 whole entry, looked up): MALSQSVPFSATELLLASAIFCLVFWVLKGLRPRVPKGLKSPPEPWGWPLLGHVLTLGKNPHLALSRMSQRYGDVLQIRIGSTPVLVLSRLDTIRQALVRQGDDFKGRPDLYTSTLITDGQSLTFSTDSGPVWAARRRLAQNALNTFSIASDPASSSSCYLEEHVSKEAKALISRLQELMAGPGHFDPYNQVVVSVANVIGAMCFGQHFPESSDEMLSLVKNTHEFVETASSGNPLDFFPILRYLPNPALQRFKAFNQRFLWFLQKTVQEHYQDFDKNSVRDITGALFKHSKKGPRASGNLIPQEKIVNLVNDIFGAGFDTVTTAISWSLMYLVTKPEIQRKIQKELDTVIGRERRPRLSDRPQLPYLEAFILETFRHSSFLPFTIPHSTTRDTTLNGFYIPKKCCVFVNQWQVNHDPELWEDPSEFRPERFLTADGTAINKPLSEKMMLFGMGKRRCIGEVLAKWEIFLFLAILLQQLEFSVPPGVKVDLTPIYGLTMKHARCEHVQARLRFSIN

CCCCC/C=C\C/C=C\CCCCCCCC(=O)O
inactive: Potency [1] > 92 µM | Potency [2] > 92 µM | Potency [3] > 92 µM | Potency [4] > 92 µM | activity change, negative = cytotoxicity [5] -28.9% | outcome [6] | Potency [7] | Potency [8] | viability change, negative = cytotoxic [9] 0.00595% | outcome [10] | activity change, negative = cytotoxicity [11] 8.92%

O=CCCCC=O
inactive: Potency [1] > 92 µM | Potency [3] > 92 µM | outcome [12] | Potency [7] | outcome [10] | activity change, negative = cytotoxicity [11] -29.7%
active: Potency [2] 6.45 µM

O=S(=O)(O)O
inactive: Potency [1] > 92 µM | Potency [2] > 92 µM | Potency [3] > 92 µM | Potency [4] > 92 µM | outcome [12] | activity change, negative = cytotoxicity [5] -3.09% and 7.28% | outcome [6] | Potency [7] | Potency [8] | viability change, negative = cytotoxic [9] 2.52% and 9.94% | outcome [10] | activity change, negative = cytotoxicity [11] -5.83% and 4.47%

COC(=O)C1=C(C)NC(C)=C(C(=O)OCCCN2CCC(c3ccccc3)(c3ccccc3)CC2)[C@H]1c1cccc([N+](=O)[O-])c1
inactive: Potency [13] > 46 µM | Potency [14] > 46 µM | outcome [12] | outcome [15]

IC(I)I
inactive: Potency [1] > 92 µM | Potency [2] > 92 µM | Potency [3] > 92 µM | Potency [4] > 92 µM | outcome [12] | activity change, negative = cytotoxicity [5] -10.4% | outcome [6] | Potency [7] | Potency [8] | viability change, negative = cytotoxic [9] -2.58% | outcome [10] | activity change, negative = cytotoxicity [11] 5.44%

CC(C)(C)C(=O)OCOC(=O)[C@@H]1N2C(=O)[C@@H](N=CN3CCCCCC3)[C@H]2SC1(C)C
inactive: outcome [16] | outcome [17] | outcome [12] | outcome [15]

CC(=O)N[C@@H](CC(=O)O)C(=O)N[C@@H](CCC(=O)O)C(=O)O (Ac-Asp-Glu-OH)
inactive: Potency [18] | activity change, negative = inhibition [19] -12.3% | outcome [17] | Potency [13] > 20.6 µM and > 46 µM | Potency [14] > 20.6 µM and > 46 µM | outcome [12] | outcome [15]

CC1=C(/C=C/C(C)=C/C=C/C(C)=C/CO)C(C)(C)CCC1
inactive: Potency [1] > 92 µM | Potency [3] > 92 µM | Potency [7] | activity change, negative = cytotoxicity [11] -3.42%
active: activity change, negative = cytotoxicity [5] -116%

CC(C)N=c1cc2n(-c3ccc(Cl)cc3)c3ccccc3nc-2cc1Nc1ccc(Cl)cc1
active: activity change, negative = inhibition [19] -120%
inactive: Potency [18] | outcome [17] | Potency [13] > 20.6 µM | Potency [14] > 20.6 µM | outcome [15]
